The supplement of paper PMC6953052
Several values for one entry are separate records, joined by “and”; a condition that tells them apart may be missing. Equal entries are not always repeated. The full ranking holds about 1,700 compounds; the median of “fraction of GFP-LC3-positive cells (≥5 vesicles/cell)” is about 0.058, and the highest 2% start at about 0.59. For the sample, the highest values were picked, then their nearest neighbours and some compounds at random.

system: CbCln3 +/+ GFP-LC3 cerebellar neuronal cells; test: fraction of GFP-LC3-positive cells (≥5 vesicles/cell); higher = more autophagosome accumulation
Outline: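 In 384-well plates at 2 × 10^3 cells per well, GFP-LC3-expressing wild-type or mutant CbCln3 cerebellar cells took ~50 nL of compound in DMSO by pin transfer, in duplicate, for 24 h at 33 °C. Staining with Hoechst 33342 and LysoTracker Red over the final 30 min preceded fixation in 3.2% PFA and imaging of three fields per well at 10×. CellProfiler then counted GFP-LC3 vesicles in each cell, and out-of-focus images were dropped before the fraction of cells with 5 or more vesicles was averaged over duplicates.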

Row | Structure (SMILES) | fraction of GFP-LC3-positive cells
1 | N#CC(=C(/N)Sc1ccccc1N)/C(C#N)=C(\N)Sc1ccccc1N | 0.0648 and 0.109
2 | CO[C@H]1/C=C/O[C@@]2(C)Oc3c(C)c(O)c4c(O)c(c(/C=N/N5CCN(C)CC5)c(O)c4c3C2=O)NC(=O)/C(C)=C\C=C\[C@H](C)[C@H](O)[C@@H](C)[C@@H](O)[C@@H](C)[C@H](OC(C)=O)[C@@H]1C [Rifampicin] | 0.0415
3 | C[C@]12CCC(=O)C=C1CC[C@@H]1[C@@H]2C(=O)C[C@@]2(C)[C@H]1CC[C@]2(O)C(=O)CO [Cortisone] | 0.0551
4 | CCCCCCCC/C=C/CCCCCCCCCCC(=O)O [12(Z) Heneicosenoic acid] | 0.0354
5 | CCC1(c2ccccc2)C(=O)NCNC1=O [Primidone] | 0.0329
6 | CC(C)Cn1c(=O)n(C)c(=O)c2[nH]cnc21 | 0.0399
7 | CN1C(C(=O)Nc2ccccn2)=C(O)c2ccccc2S1(=O)=O [piroxicam] | 0.0598
8 | C[C@H](NCCc1ccc(O)cc1)[C@H](O)c1ccc(O)cc1.Cl [Ritodrine hydrochloride] | 0.0423
9 | CO[C@H]1C[C@@H]2CC[C@@H](C)[C@@](O)(O2)C(=O)C(=O)N2CCCC[C@H]2C(=O)O[C@H]([C@H](C)C[C@@H]2CC[C@@H](O)[C@H](OC)C2)CC(=O)[C@H](C)/C=C(\C)[C@@H](O)[C@@H](OC)C(=O)[C@H](C)C[C@H](C)/C=C/C=C/C=C/1C | 0.0529
10 | N#Cc1c(-c2ccccc2)no[n+]1[O-] [Furoxan] | 0.597
11 | COc1cc(CNC(=O)CCCC/C=C/C(C)C)ccc1O [Capsaicin] | 0.0783
12 | Cc1cccc(Nc2ccncc2S(=O)(=O)NC(=O)NC(C)C)c1 [Torsemide] | 0.0886
13 | CC(/C=C/C(=O)NO)=C\[C@@H](C)C(=O)c1ccc(N(C)C)cc1 [trichostatin-A] | 0.799
14 | CN(C)N=Nc1[nH]cnc1C(N)=O [Dacarbazine] | 0.0174
15 | CC/C=C\C/C=C\C/C=C\C/C=C\C=C\C(O)CCCC(=O)O (racemic) | 0.07
16 | Cc1ccc(S(=O)(=O)N[C@@H](Cc2ccccc2)C(=O)CCl)cc1 [Tosyl-Phe-CMK (TPCK)] | 0.744
17 | CCCCNC(=O)NS(=O)(=O)c1ccc(C)cc1 [Tolbutamide] | 0.0602
18 | Cc1ccc(S(=O)(=O)N[C@@H](Cc2ccccc2)C(=O)CCl)cc1 | 0.315
19 | CCCCNC(=O)NS(=O)(=O)c1ccc(C)cc1 | 0.046
20 | O=C(O)c1ccccc1OP(=O)(O)O [Fosfosal] | 0.0551
21 | O[C@H]1[C@H]2c3cc4c(cc3CN3CCC(=C[C@@H]1O)[C@H]23)OCO4 [Lycorine] | 0.424
22 | CC(=O)CC(c1ccc([N+](=O)[O-])cc1)c1c(O)c2ccccc2oc1=O (stereo not given) [Acenocoumarol] | 0.0753

Row | Structure (SMILES) | fraction of GFP-LC3-positive cells
23 | CCCCC/C=C\C/C=C\C/C=C\C=C\C1CCCC(=O)O1 (racemic) [(±)5-HETE Lactone] | 0.0775
24 | CCCCNc1ccc(C(=O)OCCOCCOCCOCCOCCOCCOCCOCCOCCOC)cc1 [Benzonatate] | 0.0604
25 | CCCCCCCCCCCCCCCCOCC(CO)OC(C)=O (stereo not given) [1-Hexadecyl-2-O-acetyl-glycerol] | 0.076
26 | CCCCCCCCCCCCCCCCOCC(CO)OC(C)=O (stereo not given) | 0.0373
27 | CCN(CC)CCNC(=O)COc1ccc(OC)cc1.Cl [Mefexamide hydrochloride] | 0.0712
28 | CC1=C(/C=C/C(C)=C/C=C/C(C)=C/C(=O)O)C(C)(C)CCC1 [Retinoic acid, all trans] | 0.0413
29 | CC1=C(/C=C/C(C)=C/C=C/C(C)=C/C(=O)O)C(C)(C)CCC1 | 0.0875
30 | O=C(CCCCC(=O)Nc1c(I)cc(I)c(C(=O)O)c1I)Nc1c(I)cc(I)c(C(=O)O)c1I [Iodipamide] | 0.064
31 | CCCCC[C@H](O)/C=C/[C@H]1C(=O)C[C@H](O)[C@@H]1C/C=C\CCCC(=O)O [Prostaglandin D2] | 0.0347
32 | CCCCC[C@H](O)/C=C/[C@H]1C(=O)C[C@H](O)[C@@H]1C/C=C\CCCC(=O)O | 0.0396
33 | Cc1ccc2c(c1)C(=O)C1(O)CCN(c3ccccc3)C1=N2 (stereo not given) [Blebbistatin] | 0.0372
34 | CC(=O)S[C@@H]1CC2=CC(=O)CC[C@]2(C)[C@H]2CC[C@@]3(C)[C@@H](CC[C@@]34CCC(=O)O4)[C@H]12 [Spironolactone] | 0.0439
35 | CCCCCCCC/C=C\C/C=C\C/C=C\CCCC(=O)O [Mead acid (20:3 n-9)] | 0.0545
36 | CCCCCCCC/C=C\C/C=C\C/C=C\CCCC(=O)O | 0.0292
37 | N/C(=N\C(=O)c1nc(Cl)c(N)nc1N)NCc1ccccc1 | 0.0546
38 | Cl.N/C(=N\C(=O)c1nc(Cl)c(N)nc1N)NCc1ccccc1 [Benzamil hydrochloride] | 0.0345
39 | N/C(=N\C(=O)c1nc(Cl)c(N)nc1N)NCc1ccc(Cl)cc1Cl | 0.6
40 | CC(N/C(=N\C#N)Nc1ccncc1)C(C)(C)C (stereo not given) [Pinacidil] | 0.0274
41 | CCN(CC)CCCCCCCCOC(=O)c1cc(OC)c(OC)c(OC)c1 | 0.0457
42 | CN1CCC(=C2c3ccccc3Sc3ccccc32)CC1.O=C(O)/C=C\C(=O)O [Pimethixene maleate] | 0.0718
43 | CN(C)CCN(Cc1ccc(Cl)cc1)c1ccccn1.Cl [Chloropyramine hydrochloride] | 0.056
44 | CNCCc1ccccn1.CS(=O)(=O)O.CS(=O)(=O)O [Betahistine mesylate] | 0.0666

Row | Structure (SMILES) | fraction of GFP-LC3-positive cells
45 | c1ccc(CN(CCN(Cc2ccccn2)Cc2ccccn2)Cc2ccccn2)nc1 | 0.755
46 | CC(C)(Sc1cc(C(C)(C)C)c(O)c(C(C)(C)C)c1)Sc1cc(C(C)(C)C)c(O)c(C(C)(C)C)c1 [Probucol] | 0.0472
47 | COc1cc2ccc(=O)oc2cc1O [Scopoletin] | 0.0458
48 | CCOC(=O)Oc1c(OC)cc(C(=O)O[C@@H]2C[C@@H]3CN4CCc5c([nH]c6cc(OC)ccc56)[C@H]4C[C@@H]3[C@H](C(=O)OC)[C@H]2OC)cc1OC [Syrosingopine] | 0.251
49 | CCn1cc(C(=O)O)c(=O)c2cc(F)c(N3CCNCC3)nc21 [Enoxacin] | 0.045
50 | Cc1cc2ncc(-c3ccccc3)nc2cc1C | 0.0688
51 | O=C(O)CNC(=O)C(CS)Cc1ccccc1 (stereo not given) | 0.0651
52 | O=C(O)CNC(=O)C(CS)Cc1ccccc1 (stereo not given) [Thiorphan] | 0.0564
53 | COc1cccc2c1C(=O)c1c(O)c3c(c(O)c1C2=O)C[C@@](O)(C(C)=O)C[C@@H]3O[C@H]1C[C@H](N)[C@H](O)[C@H](C)O1.Cl [Daunorubicin hydrochloride] | 0.568
54 | COc1cccc2c1C(=O)c1c(O)c3c(c(O)c1C2=O)C[C@@](O)(C(=O)CO)C[C@@H]3O[C@H]1C[C@H](N)[C@H](O)[C@H](C)O1.Cl [Doxorubicin hydrochloride] | 0.482
55 | COc1cccc2c1C(=O)c1c(O)c3c(c(O)c1C2=O)C[C@@](O)(C(=O)CO)C[C@@H]3O[C@H]1C[C@H](N)[C@H](O)[C@H](C)O1.Cl [doxorubicin] | 0.608
56 | CC[N+](CC)(CC)CC(=O)Nc1c(C)cccc1C.[Br-] | 0.0348
57 | CC(C)N1CCN(c2ccc(OC[C@H]3CO[C@](Cn4cncn4)(c4ccc(Cl)cc4Cl)O3)cc2)CC1 [Terconazole] | 0.0686
58 | O=C(O)c1ccc2nc(-c3ccccc3)c(-c3ccccc3)nc2c1 | 0.0605
59 | c1ccc2c(Cc3c[nH]c4ccccc34)c[nH]c2c1 | 0.0651
60 | c1ccc2c(Cc3c[nH]c4ccccc34)c[nH]c2c1 [Diindolylmethane] | 0.0761
61 | Nc1nc(=O)c2c([nH]1)NCC(CNc1ccc(C(=O)N[C@@H](CCC(=O)[O-])C(=O)[O-])cc1)N2C=O.[Ca+2] (stereo not given in full) [Folinic acid calcium salt] | 0.0553
62 | CC[C@H]1[C@@H]2C=C[C@@H]3[C@H]4C/C=C\C(=O)NCCC[C@@H]5NC(=O)C(=C5O)C(=O)CC[C@@H]4C[C@@H]3[C@H]2C[C@H]1C [Ikarugamyin] | 0.69
63 | CC1=C(C(=O)O)N2C(=O)[C@@H](NC(=O)[C@H](N)c3ccccc3)[C@H]2SC1.O [Cephalexin monohydrate] | 0.0422
64 | OC[C@H]1NC[C@H](O)[C@@H](O)[C@@H]1O [deoxynorjrimycin(1)] | 0.0354
65 | O=C(O)c1cc(-c2ccc(F)cc2F)ccc1O [Diflunisal] | 0.0501
